# Experimental data: PubChem BioAssay AID1159580 (chemical genetic matrix, 2015)
# “And” between values parts separate entries of the source, which are not always exact repeats. Equal values may be shown once. The whole screen tested about 5,500 compounds, of which about 2,000 (36%) were called active. Inconclusive results (about 18%) are left out. The list shows a part of the results. A number with no mark means an inactive call. Cut-off read from the data, not from the text of the source: active = normalized growth mostly below about 0.91 (no sharp cut-off); inconclusive = no clear call, values can overlap the other calls; inactive = mostly above about 0.92.
# Assay: chemical genetic growth profiling, strain panel (AID 1159580);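 note: tested at 20 µM; growth read once vehicle control cultures reached saturation at 30 °C; 1 = growth at the plate median or of vehicle wells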
# Conditions: growth OD
smiles,measurement,setting,value
O=c1[nH]cc(F)c(=O)[nH]1,normalized growth,"S. cerevisiae deletion strains, locus YKL009W, strain mrt4, stronger effect = lower value",0.862 (active)
same,normalized growth,"S. cerevisiae deletion strains, locus YKL068W, stronger effect = lower value",0.995
same,normalized growth,"S. cerevisiae deletion strains, locus YKL085W, strain MDH1 (second series), stronger effect = lower value",0.965
same,normalized growth,"S. cerevisiae deletion strains, locus YKL085W, strain MDH1, stronger effect = lower value",0.965
same,normalized growth,"S. cerevisiae deletion strains, locus YKL160W, strain elf1, stronger effect = lower value",0.671 (active)
same,normalized growth,"S. cerevisiae deletion strains, locus YKL190W, strain CNB1, stronger effect = lower value",0.858 (active)
same,normalized growth,"S. cerevisiae deletion strains, locus YKR001C, strain vps1, stronger effect = lower value",0.471 (active)
same,normalized growth,"S. cerevisiae deletion strains, locus YKR026C, strain gcn3, stronger effect = lower value",0.83 (active)
same,normalized growth,"S. cerevisiae deletion strains, locus YKR091W, strain srl3, stronger effect = lower value",1.01
same,normalized growth,"S. cerevisiae deletion strains, locus YLL001W, strain dnm1, stronger effect = lower value",0.456 (active)
same,normalized growth,"S. cerevisiae deletion strains, locus YLL026W, stronger effect = lower value",0.588 (active)
same,normalized growth,"S. cerevisiae deletion strains, locus YLL041C, strain sdh2, stronger effect = lower value",0.849 (active)
same,normalized growth,"S. cerevisiae deletion strains, locus YLR027C, strain aat2, stronger effect = lower value",0.537 (active)
same,normalized growth,"S. cerevisiae deletion strains, locus YLR039C, strain RIC1, stronger effect = lower value",0.601 (active)
same,normalized growth,"S. cerevisiae deletion strains, locus YLR058C, strain SHM2, stronger effect = lower value",0.746 (active)
same,normalized growth,"S. cerevisiae deletion strains, locus YLR102C, strain apc9, stronger effect = lower value",0.943
same,normalized growth,"S. cerevisiae deletion strains, locus YLR113W, strain HOG1, stronger effect = lower value",0.772 (active)
same,normalized growth,"S. cerevisiae deletion strains, locus YLR221C, strain rsa3, stronger effect = lower value",0.411 (active)
same,normalized growth,"S. cerevisiae deletion strains, locus YLR258W, strain gsy2, stronger effect = lower value",0.542 (active)
same,normalized growth,"S. cerevisiae deletion strains, locus YLR262C, strain YPT6 (second series), stronger effect = lower value",0.63 (active)
same,normalized growth,"S. cerevisiae deletion strains, locus YLR262C, strain YPT6, stronger effect = lower value",0.647
same,normalized growth,"S. cerevisiae deletion strains, locus YLR268W, strain sec22, stronger effect = lower value",0.726 (active)
same,normalized growth,"S. cerevisiae deletion strains, locus YLR320W, strain mms22, stronger effect = lower value",0.509 (active)
same,normalized growth,"S. cerevisiae deletion strains, locus YLR330W, strain CHS5, stronger effect = lower value",0.966
same,normalized growth,"S. cerevisiae deletion strains, locus YLR342W, strain FKS1 (second series), stronger effect = lower value",0.743 (active)
same,normalized growth,"S. cerevisiae deletion strains, locus YLR342W, strain FKS1, stronger effect = lower value",0.807 (active)
same,normalized growth,"S. cerevisiae deletion strains, locus YLR357W, strain rsc2, stronger effect = lower value",0.775 (active)
same,normalized growth,"S. cerevisiae deletion strains, locus YLR370C, strain arc18, stronger effect = lower value",0.562 (active)
same,normalized growth,"S. cerevisiae deletion strains, locus YLR371W, strain rom2, stronger effect = lower value",0.867 (active)
same,normalized growth,"S. cerevisiae deletion strains, locus YLR384C, strain iki3, stronger effect = lower value",0.809 (active)
same,normalized growth,"S. cerevisiae deletion strains, locus YLR418C, strain cdc73, stronger effect = lower value",0.819 (active)
same,normalized growth,"S. cerevisiae deletion strains, locus YML016C, strain PPZ1, stronger effect = lower value",0.864 (active)
same,normalized growth,"S. cerevisiae deletion strains, locus YML032C, strain rad52, stronger effect = lower value",0.642 (active)
same,normalized growth,"S. cerevisiae deletion strains, locus YML120C, strain ndi1, stronger effect = lower value",0.464 (active)
same,normalized growth,"S. cerevisiae deletion strains, locus YML124C, strain tub3, stronger effect = lower value",0.914 (active)
same,normalized growth,"S. cerevisiae deletion strains, locus YMR058W, strain fet3, stronger effect = lower value",0.562 (active)
same,normalized growth,"S. cerevisiae deletion strains, locus YMR078C, strain ctf18, stronger effect = lower value",0.994
same,normalized growth,"S. cerevisiae deletion strains, locus YMR125W, strain sto1, stronger effect = lower value",1.12 [resistant] (active)
same,normalized growth,"S. cerevisiae deletion strains, locus YMR129W, stronger effect = lower value",0.701 (active)
same,normalized growth,"S. cerevisiae deletion strains, locus YMR205C, strain PFK2, stronger effect = lower value",0.919
same,normalized growth,"S. cerevisiae deletion strains, locus YMR223W, strain ubp8, stronger effect = lower value",0.613 (active)
same,normalized growth,"S. cerevisiae deletion strains, locus YMR231W, strain pep5, stronger effect = lower value",0.793 (active)
same,normalized growth,"S. cerevisiae deletion strains, locus YMR263W, strain SAP30, stronger effect = lower value",0.957 and 1.01
same,normalized growth,"S. cerevisiae deletion strains, locus YMR307W, strain GAS1, stronger effect = lower value",0.901 and 0.99
same,normalized growth,"S. cerevisiae deletion strains, locus YNL067W, strain RPL9B, stronger effect = lower value",0.84 (active)
same,normalized growth,"S. cerevisiae deletion strains, locus YNL071W, strain lat1, stronger effect = lower value",0.698 (active)
same,normalized growth,"S. cerevisiae deletion strains, locus YNL128W, strain TEP1, stronger effect = lower value",0.784 (active)
same,normalized growth,"S. cerevisiae deletion strains, locus YNL175C, strain NOP13, stronger effect = lower value",1.03
same,normalized growth,"S. cerevisiae deletion strains, locus YNL183C, strain NPR1, stronger effect = lower value",0.611 (active)
same,normalized growth,"S. cerevisiae deletion strains, locus YNL197C, strain WHI3, stronger effect = lower value",1.01
same,normalized growth,"S. cerevisiae deletion strains, locus YNL209W, strain ssb2, stronger effect = lower value",0.647 (active)
same,normalized growth,"S. cerevisiae deletion strains, locus YNL224C, strain SQS1, stronger effect = lower value",0.929
same,normalized growth,"S. cerevisiae deletion strains, locus YNL233W, strain BNI4, stronger effect = lower value",0.843 (active)
same,normalized growth,"S. cerevisiae deletion strains, locus YNL248C, strain rpa49, stronger effect = lower value",0.346 (active)
same,normalized growth,"S. cerevisiae deletion strains, locus YNL250W, strain rad50, stronger effect = lower value",0.848 (active)
same,normalized growth,"S. cerevisiae deletion strains, locus YNL271C, strain bni1, stronger effect = lower value",0.811 (active)
same,normalized growth,"S. cerevisiae deletion strains, locus YNL298W, strain CLA4, stronger effect = lower value",0.905 (active)
same,normalized growth,"S. cerevisiae deletion strains, locus YNL307C, strain MCK1, stronger effect = lower value",0.756 (active)
same,normalized growth,"S. cerevisiae deletion strains, locus YNL322C, strain KRE1 (second series), stronger effect = lower value",0.65 (active)
same,normalized growth,"S. cerevisiae deletion strains, locus YNR049C, strain mso1, stronger effect = lower value",0.647 (active)
same,normalized growth,"S. cerevisiae deletion strains, locus YNR052C, strain pop2, stronger effect = lower value",0.909 (active)
same,normalized growth,"S. cerevisiae deletion strains, locus YOL012C, strain htz1",2.56 [resistant] (active)
same,normalized growth,"S. cerevisiae deletion strains, locus YOL147C, strain pex11, stronger effect = lower value",0.796 (active)
same,normalized growth,"S. cerevisiae deletion strains, locus YOR001W, strain rrp6, stronger effect = lower value",0.193 (active)
same,normalized growth,"S. cerevisiae deletion strains, locus YOR061W, strain CKA2, stronger effect = lower value",0.947
same,normalized growth,"S. cerevisiae deletion strains, locus YOR069W, strain VPS5, stronger effect = lower value",0.858 (active)
same,normalized growth,"S. cerevisiae deletion strains, locus YOR070C, strain gyp1, stronger effect = lower value",0.622 (active)
same,normalized growth,"S. cerevisiae deletion strains, locus YOR080W, strain dia2, stronger effect = lower value",0.809 (active)
same,normalized growth,"S. cerevisiae deletion strains, locus YOR083W, strain WHI5 (second series), stronger effect = lower value",1.03
same,normalized growth,"S. cerevisiae deletion strains, locus YOR083W, strain WHI5, stronger effect = lower value",0.686 (active)
same,normalized growth,"S. cerevisiae deletion strains, locus YOR106W, strain vam3, stronger effect = lower value",0.394 (active)
same,normalized growth,"S. cerevisiae deletion strains, locus YOR136W, strain idh2, stronger effect = lower value",0.902 (active)
same,normalized growth,"S. cerevisiae deletion strains, locus YOR144C, strain elg1, stronger effect = lower value",0.999
same,normalized growth,"S. cerevisiae deletion strains, locus YOR184W, strain ser1, stronger effect = lower value",0.561 (active)
same,normalized growth,"S. cerevisiae deletion strains, locus YOR231W, strain MKK1, stronger effect = lower value",0.549 (active)
same,normalized growth,"S. cerevisiae deletion strains, locus YOR265W, strain rbl2, stronger effect = lower value",0.654 (active)
same,normalized growth,"S. cerevisiae deletion strains, locus YOR270C, strain vph1, stronger effect = lower value",0.397 (active)
same,normalized growth,"S. cerevisiae deletion strains, locus YOR290C, strain snf2, stronger effect = lower value",0.415 (active)
same,normalized growth,"S. cerevisiae deletion strains, locus YOR316C, strain cot1, stronger effect = lower value",0.958
same,normalized growth,"S. cerevisiae deletion strains, locus YPL051W, strain arl3, stronger effect = lower value",0.598 (active)
same,normalized growth,"S. cerevisiae deletion strains, locus YPL055C, strain LGE1, stronger effect = lower value",0.955
same,normalized growth,"S. cerevisiae deletion strains, locus YPL078C, strain atp4, stronger effect = lower value",0.482 (active)
same,normalized growth,"S. cerevisiae deletion strains, locus YPL106C, strain sse1, stronger effect = lower value",0.709 (active)
same,normalized growth,"S. cerevisiae deletion strains, locus YPL240C, strain hsp82, stronger effect = lower value",0.671 (active)
same,normalized growth,"S. cerevisiae deletion strains, locus YPL241C, strain CIN2, stronger effect = lower value",1.03
same,normalized growth,"S. cerevisiae deletion strains, locus YPL256C, strain CLN2, stronger effect = lower value",0.714 (active)
same,normalized growth,"S. cerevisiae deletion strains, locus YPR119W, strain clb2, stronger effect = lower value",1.03
same,normalized growth,"S. cerevisiae deletion strains, locus YPR141C, strain kar3, stronger effect = lower value",1.03
same,normalized growth,"S. cerevisiae deletion strains, locus YPR163C, strain tif3, stronger effect = lower value",0.981
same,normalized growth,"S. cerevisiae deletion strains, locus YPR167C, strain met16, stronger effect = lower value",0.831 (active)
same,normalized growth,"S. cerevisiae deletion strains, strain wtn01, stronger effect = lower value",0.635 (active)
same,normalized growth,"S. cerevisiae strains, strain wild type, stronger effect = lower value",0.776 (active)
